Results published in PubChem BioAssay AID1851 (National Center for Advancing Translational Sciences (NCATS), 2009).
“And” between values parts separate entries of the source, which are not always exact repeats. Equal entries are not always repeated. Hit rate of the full screen: of about 16,000 compounds, about 4,000 (25%) were called active. Another 26% or so got no clear call; they are omitted. Calls come from the whole dose curve; as a rule, active = well fitted curve in the direction sought with a large enough effect; inconclusive = small, poorly fitted or top-dose-only effect, or effect the other way; inactive = no such curve, though single readings can be large or run the other way. Only a sample is shown. More than one record can exist for a structure, and the calls need not agree.

The compounds below were run against Cytochrome P450 2C9 (Homo sapiens) (UniProt P11712) (assay: Cytochrome panel assay with activity outcomes). Conditions: recombinant CYP, pro-luciferin dealkylation, luminescence, p450-cyp2c9; series mostly up to 57.1 µM; activity, negative = inhibition: at the top concentration.
Sequence of Cytochrome P450 2C9 (Homo sapiens) (P11712 whole entry, looked up): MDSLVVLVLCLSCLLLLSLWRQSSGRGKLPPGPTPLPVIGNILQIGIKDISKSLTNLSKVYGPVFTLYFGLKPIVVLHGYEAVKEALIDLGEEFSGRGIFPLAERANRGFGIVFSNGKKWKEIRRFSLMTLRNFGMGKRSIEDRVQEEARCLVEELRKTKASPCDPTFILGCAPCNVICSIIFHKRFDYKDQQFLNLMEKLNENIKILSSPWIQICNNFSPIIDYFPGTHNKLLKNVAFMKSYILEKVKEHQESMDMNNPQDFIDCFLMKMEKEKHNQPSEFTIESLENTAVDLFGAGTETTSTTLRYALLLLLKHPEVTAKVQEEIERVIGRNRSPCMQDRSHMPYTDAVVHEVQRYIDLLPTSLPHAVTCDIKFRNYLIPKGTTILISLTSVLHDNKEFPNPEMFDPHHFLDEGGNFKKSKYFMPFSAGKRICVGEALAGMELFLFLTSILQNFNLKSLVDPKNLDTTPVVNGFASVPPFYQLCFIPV
% is set by controls: 0 for no effect and ±100 for the full control effect.

| SMILES | AC50 | activity, negative = inhibition |
| --- | --- | --- |
| Cc1nc(-c2ccc(-c3ccc(C(=O)N4CCc5cc6c(cc54)C4(CCN(C)CC4)CO6)cc3)c(C)c2)no1 | inactive and 7.94 µM (active) |  |
| COc1ccc(C2SCC(=O)Nc3c2c(C)nn3-c2ccccc2)cc1OC (stereo unspecified) | 10 µM (active) |  |
| COC(=O)c1cc2c(cn1)[nH]c1ccccc12 |  | 15% (inactive) |
| CCOCCN1CCC(OC(C)=O)C(C)C1 (stereo unspecified) |  | -4.11% (inactive) |
| CC1=C(O)C(=O)[C@H]2O[C@@H]2C1=O |  | -9.89% (inactive) |
| CC[C@@H](CO)NC(=O)[C@H]1C=C2c3cccc4c3c(cn4C)C[C@H]2N(C)C1 |  | inactive |
| NC(=NCc1ccc(Cl)cc1)SCCCc1cnc[nH]1 | 12.6 µM (active) |  |
| COc1ccc(C(=O)c2c(C)n(CCN3CCOCC3)c3cc(I)ccc23)cc1 |  | -7.5% (inactive) |
| C=CCn1c(O)c(C(C)=NCCCN2CCOCC2)c(=O)[nH]c1=O |  | -27.5% (inactive) |
| O=C1N[C@@]2(CN3CCC2CC3)C(=O)N1CN(Cc1ccccc1)c1ccccc1 |  | -7.38% [at 11.4 µM] (inactive) |
| C=C1[C@@H]2C[C@@]3([C@H]1O)[C@H]1C[C@@H]4[C@@]5(C)CC[C@H](O)[C@]4([C@H]1N(CC)C5)[C@H]3C[C@H]2O |  | -10.8% [at 25.6 µM] (inactive) |
| C[C@@]12CC[C@H]3[C@@H](CC=C4C[C@H](OS(=O)(=O)O)CC[C@]43C)[C@H]1CCC2=O |  | inactive |
| N[C@H](CCCCCP(=O)(O)O)C(=O)O |  | inactive |
| O=C1C=C2C=C[C@H]3C[C@@]2(O1)[C@H]1CCCCN31 |  | -3.6% [at 25.6 µM] (inactive) |
| CC(O)(CS(=O)(=O)c1cccc(C(F)(F)F)c1)C(=O)Nc1ccc(C(F)(F)F)cc1 (stereo unspecified) | 11.2 µM (active) |  |
| N[C@H](Cc1ccc(N(CCCl)CCCl)cc1)C(=O)O |  | -7.88% (inactive) |
| CC1(C)[C@@H]2CC[C@]1(C)CN(CCC[N+](C)(C)C)C2 |  | 1.62% [at 11.4 µM] (inactive) |
| O=C(CCCN1CCC2(CC1)C(=O)N(Cc1cccc(F)c1)CN2c1ccccc1)c1ccc(F)cc1 |  | -6.74% (inactive) |
| CCCCC1(CCCC)C(=O)NC(=Nc2cccc(C)c2)NC1=O | 5.01 µM (active) |  |

| SMILES | AC50 | activity, negative = inhibition |
| --- | --- | --- |
| C[C@H](CC(C#N)(c1ccccc1)c1ccccc1)N1CCCCC1 |  | 6.88% [at 11.4 µM] (inactive) |
| COC(=O)C[C@](O)(CCCC(C)(C)O)C(=O)O[C@@H]1C(OC)=C[C@]23CCCN2CCc2cc4c(cc2[C@H]13)OCO4 |  | -18% (inactive) |
| Cc1sc2ccccc2c1CC1=NCCN1 |  | -12.9% (inactive) |
| N[C@@H](Cc1ccccc1)P(=O)(O)O |  | -8.88% [at 11.4 µM] (inactive) |
| C=C1C/C(=C\C)C(=O)O[C@@H]2CCN3CC=C(COC(=O)[C@@]1(C)O)[C@H]23 |  | 4.43% [at 25.6 µM] (inactive) |
| CCCN1CCC[C@H](c2cccc(C#N)c2)C1 |  | 8.91% (inactive) |
| CC(=O)[C@@H]1CC[C@@H]2[C@@H]3CC=C4C[C@H](OS(=O)(=O)O)CC[C@@]4(C)[C@H]3CC[C@]21C |  | -6.99% (inactive) |
| S=C(Nc1ccc(Cl)cc1)NC1CC2CCCC(C1)N2C1CCCC1 (stereo unspecified) |  | -23.7% (inactive) |
| Cc1ccc(C(=O)C2C(=O)c3ccccc3C2=O)cc1 | 2.24 µM (active) |  |
| c1csc(CN2CC[C@@]3(CCCNC3)C2)n1 |  | -14.6% (inactive) |
| COC(=O)N1CCN(C(=O)Cc2ccc(Cl)c(Cl)c2)[C@H](CN2CCCC2)C1 | inactive and 12.6 µM (active) |  |
| CCCCN1C(=O)C(C2c3ccccc3C(=O)N2Cc2ccccc2)C(=O)NC1=S (stereo unspecified) | 2 µM (active) |  |
| CC(=O)[C@@H]1CC[C@H]2[C@H]3CC[C@H]4C[C@@H](O)CC[C@]4(C)[C@@H]3CC[C@]12C | 2 µM (active) |  |
| C/C=C1\C[N@@+]2(C)CC[C@@]34C(=C(C=O)[C@H]1C[C@H]32)Nc1ccccc14 |  | inactive |
| CC(C)(C)NC[C@@H](O)COc1cccc2[nH]c(C#N)cc12 |  | -27.6% (inactive) |
| CC[C@@H]1CN2CCc3cc(OC)c(OC)cc3[C@H]2C[C@@H]1C[C@@H]1NCCc2cc(O)c(OC)cc21 |  | 15.7% [at 25.6 µM] (inactive) |
| COc1ccc2c(c1O)-c1cccc3c1[C@H](C2)N(C)CC3 |  | -7.79% (inactive) |
| N#CC(C#N)=Cc1ccc(O)c(O)c1 | 7.94 µM (active) |  |
| NCCc1c[nH]c2ccccc12 |  | 15.6% (inactive) |

| SMILES | AC50 | activity, negative = inhibition |
| --- | --- | --- |
| O=C(Oc1ccccc1)N1CCC2(CCCN(Cc3nccs3)C2)CC1 |  | -16.6% (inactive) |
| C[C@@]12CC[C@@H]3[C@H](CCC4=CC(=O)CC[C@]43C)[C@@H]1CC[C@@H]2C(=O)Cn1cnc2c(=S)nc[nH]c21 |  | -11.6% [at 11.4 µM] (inactive) |
| CCn1cc(C(=O)O)c(=O)c2cc3c(cc21)OCO3 |  | inactive |
| Nc1ncnc2c1ncn2[C@@H]1O[C@@H](COP(=O)(O)CP(=O)(O)OP(=O)(O)O)[C@H](O)[C@@H]1O |  | -0.747% (inactive) |
| CCC(CC)C(=O)NC1CCSC1=O (stereo unspecified) |  | -18.2% (inactive) |
| c1ccc(C2CC2)c(OCC2=NCCN2)c1 |  | inactive |
| N#Cc1ccc(CN2CC[C@@]3(CCCN(C(=O)Oc4ccccc4)C3)C2)cc1 |  | -28.9% (inactive) |
| C=CCN1CC[C@@]23c4c5ccc(O)c4O[C@H]2/C(=N\N=C2/CC[C@@]4(O)[C@H]6Cc7ccc(O)c8c7[C@@]4(CCN6CC=C)[C@@H]2O8)CC[C@]3(O)[C@@H]1C5 |  | inactive |
| C[C@]12CC[C@H](O)C[C@@H]1CC[C@H]1[C@H]2CC[C@]2(C)[C@H](C(=O)CO)CC[C@@H]12 | 25.1 µM (active) |  |
| c1cncc(CNCCN2CCNCC2)c1 |  | -12% [at 11.4 µM] (inactive) |
| CCN(CCCl)Cc1ccccc1Br |  | 16.2% (inactive) |
| COc1cc2c(cc1O)C[C@@H]1c3c(cc(O)c(OC)c3-2)CCN1C |  | -4.78% [at 11.4 µM] (inactive) |
| C/C(=N\OC(=O)NC(C)C)c1sc(-c2ccc(Cl)cc2)nc1C | 7.08 µM (active) |  |
| CCOC(=O)C1=C(C)OC(N)=C(C#N)C12C(=O)N(C)c1ccccc12 (stereo unspecified) |  | -11.1% (inactive) |
| C[C@@]12CCC(=O)C=C1C=C[C@H]1[C@H]3CC[C@](O)(CCC(=O)O)[C@]3(C)CC[C@@H]12 |  | 12.2% [at 25.6 µM] (inactive) |
| COC(=O)N1CCC2(CCCN(C)C2)CC1 |  | 5.87% (inactive) |
| COc1ccccc1N1CCNCC1 |  | 2.31% (inactive) |
| NCC[C@H](O)C(=O)N[C@H]1C[C@@H](N)[C@@H](O[C@H]2O[C@@H](CN)[C@@H](O)[C@@H](O)[C@@H]2N)[C@@H](O[C@H]2O[C@@H](CO)[C@@H](O)[C@@H]2O)[C@@H]1O |  | -2.49% [at 25.6 µM] (inactive) |
